Structures are written as SMILES. Inconclusive results are not listed. The source made the active and inactive calls. The calls were made as follows, unless noted: active = hit-call score of the fitted dose curve at least 0.9, where 1 is the maximum; inconclusive = response in the unintended direction; inactive = score below 0.9.

For assay [1], the target named is Bile acid receptor (Homo sapiens) (UniProt Q96RI1). The experiment in a line: ATG_FXR_TRANS: Attagene TRANS-FACTORIAL HepG2 Assay for Farnesoid X Receptor (FXR) (AID 2282979).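 Also: hits raise reporter mRNA above DMSO so AC50 marks FXR activation.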 The note with it: HepG2 Attagene TRANS FXR-GAL4 reporter transcription. An outline of the steps: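 Transient transfection of HepG2 with multiplexed GAL4-UAS reporter units; exogenous FXR-GAL4 chimera. Dose 24 h → TriZol RNA → oligo(dT) RT → PCR, 6-FAM primer extension, HpaI cut → CE. Gain vs DMSO.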

Assay [2] is described as follows: ATG_M_06_TRANS: Attagene TRANS-FACTORIAL HepG2 Assay for M06 Transcription Factor (Internal Marker) (AID 2282983).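 Also: reporter transcript level by RT-PCR then capillary electrophoresis fluorescence.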 The conditions noted are these: HepG2 Attagene TRANS M06 internal marker reporter. The gist of the method: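 Transfect HepG2 with MRTUs → dose compounds 24 h → isolate RNA, oligo(dT) RT → PCR with reporter primers → 6-FAM primer extension → HpaI digest → CE fragment analysis. Positive direction vs DMSO.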

In assay [3] the target is Transcriptional activator Myb (Homo sapiens) (UniProt P10242). The experiment in a line: ATG_Myb_CIS: Attagene CIS-FACTORIAL HepG2 Assay for human Myeloblastosis (Myb) Proto-Oncogene Transcription Factor (AID 2282986; active = hit-call score of the fitted dose curve at least 0.9, where 1 is the maximum; inactive = score below 0.9). The note with it: HepG2 Attagene CIS-FACTORIAL Myb reporter transcription; actives raise or lower the signal. An outline of the steps: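 Fluorescence signals from capillary electrophoresis of RT-PCR-amplified reporter cDNA give the read-out. Cells: HepG2 transfected with multiple cis-regulated reporter units. Exposure lasts 24 hours; DMSO defines baseline for gain or loss of signal.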

The target in assay [4] is Nuclear respiratory factor 1 (Homo sapiens) (UniProt Q16656). The experiment in a line: ATG_NRF1_CIS: Attagene CIS-FACTORIAL HepG2 Assay for human Nuclear Respiratory Factor 1 (NRF1) Orphan Gene (AID 2282987; active = hit-call score of the fitted dose curve at least 0.9, where 1 is the maximum; inactive = score below 0.9). The conditions noted are these: HepG2 NRF1 cis-element reporter, Attagene multiplex; actives raise or lower the signal. An outline of the steps:
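Transcriptional reporter readout, one component of a 52-endpoint multiplexed HepG2 panel. Exposure 24 h; mRNA detected via RT-PCR and fluorescent capillary electrophoresis; fitting in both directions against DMSO.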

Assay [5] in a line: ATG_NFI_CIS: Attagene CIS-FACTORIAL HepG2 Assay for human Nuclear Factor I (NFI) (AID 2282989; active = hit-call score of the fitted dose curve at least 0.9, where 1 is the maximum; inactive = score below 0.9). The conditions noted are these: HepG2 cis-regulatory reporter, NFI response element transcription; actives raise or lower the signal. An outline of the steps:
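HepG2, transient MRTU, 24 h exposure; RNA→cDNA→PCR→FAM label→HpaI→CE fluorescence. Bidirectional fit, DMSO = baseline.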

In assay [6] the target is Oxysterols receptor LXR-alpha (Homo sapiens) (UniProt Q13133). The experiment in a line: ATG_LXRa_TRANS: Attagene TRANS-FACTORIAL HepG2 Assay for human Liver X Receptor alpha (LXRa) (AID 2282980). The note with it: HepG2 Attagene TRANS reporter, LXRa transactivation. The gist of the method:
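Transfect HepG2 with GAL4-UAS multiplex reporter constructs (TRANS format, chimeric receptor-GAL4); treat 24 h; extract RNA, reverse-transcribe, PCR-amplify, FAM-label, HpaI-digest; resolve fragments by capillary electrophoresis. Upward response vs DMSO.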

Assay [7] has as its target Nuclear receptor subfamily 4 group A member 2 (Homo sapiens) (UniProt P43354). The experiment in a line: ATG_NURR1_TRANS: Attagene TRANS-FACTORIAL HepG2 Assay for human Nuclear Receptor Related Protein 1 (NURR1) (AID 2282985). The conditions noted are these: HepG2 Attagene TRANS reporter, mRNA readout. The gist of the method:
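HepG2 cells transiently transfected with NURR1-Gal4 chimera and GAL4-UAS reporter units; after 24 hr compound exposure, reporter mRNA quantified by RT-PCR and capillary electrophoresis; gain of signal fitted against DMSO.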

For assay [8], the target named is Oxysterols receptor LXR-beta (Homo sapiens) (UniProt P55055). The experiment in a line: ATG_LXRb_TRANS: Attagene TRANS-FACTORIAL HepG2 Assay for human Liver X Receptor beta (LXRb) (AID 2282981). The conditions noted are these: HepG2 Attagene TRANS GAL4-LXRb reporter, mRNA. The gist of the method: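 HepG2 cells transiently transfected with GAL4-UAS reporter units for chimeric NR-Gal4 proteins, dosed for 24 h. Reporter transcripts measured by RT-PCR and capillary electrophoresis; gain-of-signal fitting relative to DMSO.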

For assay [9], the target named is Hepatocyte nuclear factor 4-alpha (Homo sapiens) (UniProt P41235). Briefly: ATG_HNF4a_TRANS: Attagene TRANS-FACTORIAL HepG2 Assay for human Hepatocyte Nuclear Factor 4 alpha (HNF4a) (AID 2282982). The conditions noted are these: HepG2 HNF4a transactivation reporter, mRNA readout. An outline of the steps: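 HepG2 cells transiently transfected with HNF4a-Gal4 chimera and GAL4-UAS reporter units, dosed for 24 h. Reporter mRNA measured by RT-PCR, fluorescent primer extension and capillary electrophoresis; gain-of-signal fitted relative to DMSO.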

The nature of assay [10]: ATG_M_32_TRANS: Attagene TRANS-FACTORIAL HepG2 Assay for M32 Transcription Factor (Internal Marker) (AID 2282984).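 Also: transcript level of a background control reporter unit measured by RT-PCR and capillary electrophoresis.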 The conditions noted are these: HepG2 Attagene TRANS M32 internal marker reporter. The gist of the method:
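HepG2 cells transiently transfected with GAL4-UAS reporter units, dosed for 24 hours. Reporter mRNA quantified by RT-PCR, 6-FAM labelling, HpaI digestion and capillary electrophoresis; internal-marker signal fitted upward relative to DMSO.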

Sequence of Oxysterols receptor LXR-beta (Homo sapiens) (P55055 whole entry, looked up, the tested form may be a part): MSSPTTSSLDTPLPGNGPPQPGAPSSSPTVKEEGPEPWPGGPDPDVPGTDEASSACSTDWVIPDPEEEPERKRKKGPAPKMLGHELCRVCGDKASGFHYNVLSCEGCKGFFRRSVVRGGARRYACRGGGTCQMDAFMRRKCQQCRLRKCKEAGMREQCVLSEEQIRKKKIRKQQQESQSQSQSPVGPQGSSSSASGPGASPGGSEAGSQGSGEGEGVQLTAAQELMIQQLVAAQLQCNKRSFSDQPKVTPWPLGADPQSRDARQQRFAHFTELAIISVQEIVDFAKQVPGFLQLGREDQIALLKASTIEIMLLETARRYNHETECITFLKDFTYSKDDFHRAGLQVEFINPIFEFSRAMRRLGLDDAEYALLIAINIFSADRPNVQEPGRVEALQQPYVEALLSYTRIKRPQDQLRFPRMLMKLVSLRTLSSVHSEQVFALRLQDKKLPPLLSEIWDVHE
Sequence of Nuclear receptor subfamily 4 group A member 2 (Homo sapiens) (P43354 whole entry, looked up, the tested form may be a part): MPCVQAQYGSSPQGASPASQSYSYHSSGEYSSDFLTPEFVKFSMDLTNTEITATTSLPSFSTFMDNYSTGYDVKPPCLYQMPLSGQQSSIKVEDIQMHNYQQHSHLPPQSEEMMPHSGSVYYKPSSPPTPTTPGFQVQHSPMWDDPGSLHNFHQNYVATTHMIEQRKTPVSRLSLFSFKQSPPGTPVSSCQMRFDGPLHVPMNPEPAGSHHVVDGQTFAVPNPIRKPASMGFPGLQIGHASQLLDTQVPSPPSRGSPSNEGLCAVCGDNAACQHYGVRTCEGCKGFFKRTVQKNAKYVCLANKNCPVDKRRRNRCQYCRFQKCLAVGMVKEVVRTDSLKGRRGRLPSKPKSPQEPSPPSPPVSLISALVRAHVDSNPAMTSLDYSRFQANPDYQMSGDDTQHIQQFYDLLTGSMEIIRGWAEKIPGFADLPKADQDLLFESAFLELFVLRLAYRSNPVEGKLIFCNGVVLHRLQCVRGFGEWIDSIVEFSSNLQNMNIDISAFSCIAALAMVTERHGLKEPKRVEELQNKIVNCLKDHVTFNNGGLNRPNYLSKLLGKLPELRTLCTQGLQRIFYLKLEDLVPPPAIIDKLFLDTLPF
Sequence of Hepatocyte nuclear factor 4-alpha (Homo sapiens) (P41235 whole entry, looked up, the tested form may be a part): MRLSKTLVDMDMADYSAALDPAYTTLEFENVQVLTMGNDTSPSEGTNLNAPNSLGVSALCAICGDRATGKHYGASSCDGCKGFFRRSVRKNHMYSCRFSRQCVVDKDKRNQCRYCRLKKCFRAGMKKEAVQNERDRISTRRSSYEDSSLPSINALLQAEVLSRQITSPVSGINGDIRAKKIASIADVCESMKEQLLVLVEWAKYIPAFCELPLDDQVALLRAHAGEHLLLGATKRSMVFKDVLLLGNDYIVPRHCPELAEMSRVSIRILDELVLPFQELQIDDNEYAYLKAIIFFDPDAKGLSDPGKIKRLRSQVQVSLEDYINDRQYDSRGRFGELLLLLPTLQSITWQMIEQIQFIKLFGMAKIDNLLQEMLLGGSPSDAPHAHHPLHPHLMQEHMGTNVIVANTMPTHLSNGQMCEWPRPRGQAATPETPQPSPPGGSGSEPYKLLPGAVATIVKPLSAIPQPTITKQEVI
Sequence of Transcriptional activator Myb (Homo sapiens) (P10242 whole entry, looked up): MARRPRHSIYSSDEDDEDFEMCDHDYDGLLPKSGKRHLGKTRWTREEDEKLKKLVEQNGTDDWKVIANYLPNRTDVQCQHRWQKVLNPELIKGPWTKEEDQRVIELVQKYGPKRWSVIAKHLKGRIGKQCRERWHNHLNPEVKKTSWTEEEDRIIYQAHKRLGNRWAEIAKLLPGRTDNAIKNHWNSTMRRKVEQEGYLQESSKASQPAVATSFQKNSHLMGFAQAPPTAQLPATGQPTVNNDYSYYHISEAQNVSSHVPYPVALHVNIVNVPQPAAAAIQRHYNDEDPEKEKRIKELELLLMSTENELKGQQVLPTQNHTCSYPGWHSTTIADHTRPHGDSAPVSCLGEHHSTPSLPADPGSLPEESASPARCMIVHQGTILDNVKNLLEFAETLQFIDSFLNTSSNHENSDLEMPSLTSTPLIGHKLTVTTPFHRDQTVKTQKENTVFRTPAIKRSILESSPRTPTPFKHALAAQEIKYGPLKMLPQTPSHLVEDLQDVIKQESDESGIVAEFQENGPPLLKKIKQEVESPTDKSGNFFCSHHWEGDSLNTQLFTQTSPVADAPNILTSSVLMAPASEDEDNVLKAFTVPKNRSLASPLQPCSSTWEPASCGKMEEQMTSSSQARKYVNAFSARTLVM
Sequence of Nuclear respiratory factor 1 (Homo sapiens) (Q16656 whole entry, looked up): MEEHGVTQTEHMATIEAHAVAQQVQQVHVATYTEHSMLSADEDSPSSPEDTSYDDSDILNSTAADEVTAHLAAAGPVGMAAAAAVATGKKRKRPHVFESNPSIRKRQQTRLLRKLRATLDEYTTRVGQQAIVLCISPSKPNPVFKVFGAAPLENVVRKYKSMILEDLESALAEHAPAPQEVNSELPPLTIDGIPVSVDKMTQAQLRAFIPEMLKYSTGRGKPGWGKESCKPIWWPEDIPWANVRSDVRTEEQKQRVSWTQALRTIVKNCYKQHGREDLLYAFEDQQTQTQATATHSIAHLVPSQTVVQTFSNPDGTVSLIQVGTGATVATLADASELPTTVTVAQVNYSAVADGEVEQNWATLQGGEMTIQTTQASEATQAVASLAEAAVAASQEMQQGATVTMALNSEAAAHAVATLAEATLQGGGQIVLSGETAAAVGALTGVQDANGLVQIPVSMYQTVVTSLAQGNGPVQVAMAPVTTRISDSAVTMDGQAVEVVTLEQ
Sequence of Oxysterols receptor LXR-alpha (Homo sapiens) (Q13133 whole entry, looked up, the tested form may be a part): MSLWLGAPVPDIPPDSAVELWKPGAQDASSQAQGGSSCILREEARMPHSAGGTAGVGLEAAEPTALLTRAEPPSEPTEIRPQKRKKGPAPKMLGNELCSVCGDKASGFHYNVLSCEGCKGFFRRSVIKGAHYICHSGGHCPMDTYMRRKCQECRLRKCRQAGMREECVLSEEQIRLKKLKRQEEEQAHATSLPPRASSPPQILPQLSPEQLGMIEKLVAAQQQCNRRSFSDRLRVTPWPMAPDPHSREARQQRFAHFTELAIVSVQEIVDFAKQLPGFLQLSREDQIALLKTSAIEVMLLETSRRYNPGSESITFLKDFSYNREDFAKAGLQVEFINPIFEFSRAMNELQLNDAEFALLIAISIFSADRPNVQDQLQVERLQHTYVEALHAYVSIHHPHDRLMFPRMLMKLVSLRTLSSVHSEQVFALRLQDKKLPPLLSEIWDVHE
Sequence of Bile acid receptor (Homo sapiens) (Q96RI1 whole entry, looked up, the tested form may be a part): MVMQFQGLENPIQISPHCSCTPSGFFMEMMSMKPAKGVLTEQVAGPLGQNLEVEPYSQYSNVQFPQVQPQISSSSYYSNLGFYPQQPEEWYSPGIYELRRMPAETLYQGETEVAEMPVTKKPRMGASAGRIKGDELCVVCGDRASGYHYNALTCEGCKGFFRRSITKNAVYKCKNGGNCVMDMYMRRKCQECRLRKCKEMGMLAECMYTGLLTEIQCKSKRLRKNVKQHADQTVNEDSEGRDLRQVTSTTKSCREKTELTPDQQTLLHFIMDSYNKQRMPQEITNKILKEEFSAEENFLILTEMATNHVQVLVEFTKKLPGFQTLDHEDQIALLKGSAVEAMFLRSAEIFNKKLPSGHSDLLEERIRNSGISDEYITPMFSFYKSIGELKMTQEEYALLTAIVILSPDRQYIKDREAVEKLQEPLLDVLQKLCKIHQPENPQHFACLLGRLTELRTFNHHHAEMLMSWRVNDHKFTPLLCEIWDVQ

On to `Cc1ccc(C(C)(C)C)c(O)c1`, for which the outcome in [1], in assay [2], in assay [3] and in assay [4] was inactive. Also, the AC50 in [5] is 141 µM (active).

Regarding `Cn1cnc2c1c(=O)[nH]c(=O)n2C`, the call in [1], in [6], in [2], in assay [7], in [3] and in assay [4] was inactive. Also, in assay [5], the compound was called inactive.

In the case of `NC(=Nc1ccccc1)Nc1ccccc1`, the result in [1], in assay [8], in [9], in assay [2], in assay [10] and in assay [3] was inactive. For the same compound, the outcome in assay [4] and in assay [5] was inactive.

For `CC(C)OC(=O)C(C)(C)Oc1ccc(C(=O)c2ccc(Cl)cc2)cc1`, the AC50 in [1] is 26.8 µM (active); in assay [7], 26.9 µM (active). Also, the result in assay [9], in assay [2], in assay [3], in assay [4] and in assay [5] was inactive.

On to `CSc1ccc(Oc2ccc(S(N)(=O)=O)cc2CN(C)C)cc1C`, for which the outcome in [1], in assay [6], in [8], in assay [10], in [7] and in assay [3] was inactive. Besides, the compound was classed as inactive in assay [4] and in assay [5].

Regarding `CCCCC(CC)COC(=O)CCCCCCCC(=O)OCC(CC)CCCC` (configuration not stated), the compound was called inactive in [1], in assay [8], in [2], in [7], in [3] and in assay [4]. The outcome in assay [5] was inactive.

Consider `CN(C)CCCN(C)CCCN(C)C`, for which the compound was classed as inactive in assay [1], in assay [3], in assay [4] and in [5]. Also, in [6], the AC50 is 23.8 µM (active).

`CC(COCC(C)OC(=O)c1ccccc1)OC(=O)c1ccccc1` (configuration not stated): the compound was classed as inactive in assay [1], in assay [9], in assay [2], in assay [3], in assay [4] and in assay [5].

Consider `CC(=O)OC1CC(C)OC(C)O1` (configuration not stated), for which the call in [1], in assay [8], in [10], in [7], in [3] and in [4] was inactive. The compound was classed as inactive in [5].

For `COC(=O)CCCC(=O)OC`, the result in assay [1], in [9], in assay [2], in assay [7], in assay [3] and in [4] was inactive. Besides, the compound was classed as inactive in assay [5].

For `O=C(O)CN(CC(=O)O)CC(=O)O`, the outcome in assay [1], in assay [6], in assay [9], in assay [2], in [10] and in assay [7] was inactive. Besides, the outcome in [4] and in [5] was inactive. The AC50 in assay [3] was 0.386 µM (active).

Consider `CCCCC(CC)CO` (configuration not stated), for which the call in assay [1], in assay [8], in [9], in assay [2], in assay [7] and in [3] was inactive. For the same compound, the compound was called inactive in assay [4] and in [5].

In the case of `C=CCc1ccc(OC)c(OC)c1`, the result in [1], in assay [6], in assay [9], in assay [2], in [3] and in assay [4] was inactive. Besides, the compound was classed as inactive in assay [5].

`O=C(N[C@@H](c1ccccc1)[C@@H]1CCCCN1)c1cccc(C(F)(F)F)c1Cl`: the call in assay [1], in assay [6], in assay [8], in [2], in assay [3] and in assay [5] was inactive. In addition, in assay [4], the AC50 was 56.9 µM (active).

`CCCCc1nc2cccnc2n1Cc1ccc(-c2ccccc2-c2nnn[nH]2)cc1`: the call in assay [1], in [6], in assay [8], in assay [10], in [3] and in [4] was inactive. For the same compound, the outcome in [5] was inactive.

`CCCCCCC(CCCCCCCCCCC(=O)OCC(COC(C)=O)OC(C)=O)OC(C)=O` (configuration not stated): the compound was classed as inactive in assay [1], in assay [2], in assay [3], in assay [4] and in assay [5].

As for `Nc1nc(Cl)nc2c1ncn2[C@H]1C[C@H](O)[C@@H](CO)O1`, the result in [1], in [8], in [2], in assay [3], in [4] and in assay [5] was inactive.

In the case of `Cc1cc(Cc2ccc(N)c(C)c2)ccc1N`, the call in [1], in [2], in assay [7], in assay [3], in assay [4] and in assay [5] was inactive.

Regarding `CN(C)C(=O)NC1(c2ccccc2)CCN(CCC[C@]2(c3ccc(Cl)c(Cl)c3)CCCN(C(=O)c3ccccc3)C2)CC1`, the outcome in assay [1], in assay [8], in [9], in assay [10] and in assay [3] was inactive. Further, the AC50 is 4.5 µM (active) in assay [4] and 3.32 µM (active) in [5].

In the case of `CN(C)CCCN1c2ccccc2Sc2ccc(Cl)cc21`, the compound was called inactive in [1], in [8], in assay [2], in [10], in [7] and in assay [3]. Also, the outcome in assay [4] and in assay [5] was inactive.
